# Screens deposited in PubChem BioAssay by several laboratories.
# Most compounds without a hit are left out; they make up all but 2.9% or so of the library.
# B2AR ag: activates human beta-2 adrenergic receptor causing internalization; P07550; 340,000 compounds, 0.43% hits; response, % (test concentration not listed); Am2.2-beta2AR cells, FAP receptor internalization, flow cytometry;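 active = response above a set limit, near 3 SD of response in nonfluorescent compounds, cut at about 42% in these data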
# Target sequence (P07550 whole entry, looked up): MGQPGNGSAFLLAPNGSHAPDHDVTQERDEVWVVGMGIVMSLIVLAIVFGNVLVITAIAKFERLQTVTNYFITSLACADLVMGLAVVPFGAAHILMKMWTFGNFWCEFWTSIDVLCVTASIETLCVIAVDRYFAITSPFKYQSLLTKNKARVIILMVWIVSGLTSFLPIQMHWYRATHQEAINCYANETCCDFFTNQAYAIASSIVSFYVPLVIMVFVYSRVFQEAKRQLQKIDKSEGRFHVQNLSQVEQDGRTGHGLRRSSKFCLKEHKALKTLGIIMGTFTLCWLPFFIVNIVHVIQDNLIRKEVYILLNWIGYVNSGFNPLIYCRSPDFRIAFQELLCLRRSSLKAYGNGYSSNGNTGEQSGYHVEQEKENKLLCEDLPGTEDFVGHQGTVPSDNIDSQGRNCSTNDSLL
# PP1 counter: counter-screen for PP5 inhibitors: inhibitors of human PP1-alpha; purified PP1alpha, OMFP fluorescence; inhibition, % at 6.7 µM; P62136; 320,000 compounds, 0.9% hits;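 active = inhibition above the mean inhibition of all tested compounds plus 3 SD, computed separately for each screening campaign, cut at about 15% in these data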
# GRK2 aptamer HTS: blocks RNA aptamer binding to human GRK2 | P25098 | bead flow cytometry, FAM-aptamer displacement from GRK2 | inhibition of aptamer binding, % at 10 µM | 330,000 compounds, 0.59% hits;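 active = inhibition of aptamer binding above 40%, roughly 3 SD of noise, on plates passing a quality check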;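 also: median bead fluorescence of bound FAM aptamer so fluorescent compounds give negative values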
# Exocytosis inh: blocks lytic granule exocytosis | TALL-104 LAMP-1 surface exposure, flow cytometry; cells stimulated with thapsigargin and PMA | inhibition, % at 10 µM | 360,000 compounds, 0.66% hits | AID 651702;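 active = inhibition above about 55%, limit read from the data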
# NadD block: blocks S. aureus nicotinate mononucleotide adenylyltransferase | purified NadD enzyme, colorimetric absorbance read-out | inhibition, % at 20 µM | 360,000 compounds, 0.78% hits | AID 602399; in the data active = inhibition above about 26%
# Exocytosis CP01: lytic granule exocytosis inhibition. shares compounds with Exocytosis inh. 1,500 compounds, 11% hits. inhibition, % at 10 µM. TALL-104 cells, LAMP-1 externalization, flow cytometry; stimulated with PMA plus thapsigargin. AID 651954; in the data active = inhibition above about 60%;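 also: 0% = stimulated vehicle wells and 100% = unstimulated wells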
# * hit, by the source's call; x = no result given.
SMILES,B2AR ag,PP1 counter,GRK2 aptamer HTS,Exocytosis inh,NadD block,Exocytosis CP01
CCCN(c1ccccc1F)S(=O)(=O)c1cc(-c2cc(C)no2)ccc1OC,28,1,2,89*,-12,-4
COc1ccc(N/C=C/C(=O)c2cc(OC)c(OC)c(OC)c2)cc1,19,1,1,57*,-4,-11
CCN1CCN(CCc2nc3cc(NC(=O)COc4ccccc4)ccc3n2C)CC1,-12,-2,0,-5,-3,x
CCOC(=O)C1=C(C)N(c2ccccc2)C(=O)C1,13,-2,0,100*,3,-14
COc1ccc2oc(=O)c(/C(C)=N/Nc3ccccc3)cc2c1,-2,-4,0,7,-3,x
O=[N+]([O-])c1ccc(Sc2ncccn2)c([N+](=O)[O-])c1,-1,1,0,-3,-4,x
O=C(CSc1nccn(-c2cccc(F)c2)c1=O)Nc1ccc(Cl)cc1F,-6,4,0,76*,-4,-10
CC(C)(C)S(=O)N1Cc2cc(C(=O)N[C@@H]3CCN(Cc4ccccc4)C3)nc(-c3cccc(-c4cc5ccccc5o4)c3)c2[C@@H]1CCO (some centres undefined),x,x,x,63*,6,19
O=C(NC1CCCC1)C1C(c2ccc(C(F)(F)F)cc2)=Nc2ccccc2N1C(=O)c1cc2ccccc2[nH]1 (centres undefined),x,x,x,70*,x,-15
COc1ccc(-c2csc(NC(=S)NC(=O)c3ccccc3)n2)cc1Br,3,-6,0,-6,11,x
O=C(c1ccco1)N1CCN(S(=O)(=O)c2cccc(Cl)c2)CC1,-5,2,0,-18,-2,x
CCN1C(=O)[C@H]2[C@@H](c3ccc(-c4ccc(OC)cc4)cc3)N[C@@](CC(C)C)(C(=O)OC)[C@H]2C1=O,-2,2,2,1,-6,x
CCOC(=O)C1CCCN(C(=O)CNC(=O)Cn2ccc3ccccc3c2=O)C1 (centres undefined),5,0,1,-2,4,x
Cc1csc(NC(=O)c2cc(C)nc3ccccc23)n1,-4,-5,4,-1,-6,x
O=C(NCc1ccccn1)c1cccc(S(=O)(=O)N2CCCCC2)c1,4,-3,0,4,9,x
O=C(NC1CCCCC1)c1cccc2c(-c3ccc(F)c(F)c3)coc12,x,x,x,2,1,x
OCCCNc1ncnc2scc(-c3ccc(Cl)cc3)c12,4,x,1,-6,-8,x
Cc1ccc(NC(=O)CC2SC3=NCCCN3C2=O)c(C)c1 (centres undefined),-8,3,1,67*,4,-12
COc1cc(OC)cc(OC(=O)C2CCN(C(=O)c3ccc(Cl)cc3)CC2)c1,6,-2,0,-17,-3,x
COC(=O)c1ccc(CCc2cc(O)c(Br)cc2O)cc1,15,x,x,98*,0,77*
Cc1cccc(-c2noc(CNC(=O)c3ccc4c(c3)OCO4)n2)c1,-15,-2,2,56*,-6,-6
Cc1cc(=O)[nH]c(SCC(=O)Nc2cccc(S(=O)(=O)N3CCOCC3)c2)n1,7,0,0,-2,-4,x
COc1ccc(S(=O)(=O)N(C)C)cc1NC(=O)CCCSc1ccccc1,-16,-2,0,95*,-8,-5
CN(C)CCC(=O)C(Cc1ccccc1)c1ccccc1 (centres undefined),10,-2,0,97*,-1,18
CCOC(=O)Cn1c(=O)oc2cc(S(=O)(=O)N(C)c3cccc(C)c3)ccc21,15,1,0,62*,-5,2
SMILES,B2AR ag,PP1 counter,GRK2 aptamer HTS,Exocytosis inh,NadD block,Exocytosis CP01
CC(NC(=O)CNC(=O)c1ccccc1Br)c1cccs1 (centres undefined),-1,x,x,0,-2,x
CCN(Cc1cccc(OC)c1)CC1CCCN(CCc2cccc(OC)c2)C1 (centres undefined),7,-2,0,71*,-7,-13
COCCCN(C(=O)Cc1ccc(S(=O)(=O)N2CCOCC2)s1)c1c(N)n(Cc2ccccc2)c(=O)[nH]c1=O,-5,x,x,0,-1,x
CCOC(=O)C1(Cc2cccc(OC)c2)CCN(C/C=C/c2ccccc2)CC1,-3,-1,0,64*,-2,-12
O=C1C(=O)N(Cc2cccs2)c2ccccc21,7,6,3,62*,2,-2
COC(=O)c1ccc(OCC(O)CN2CCc3cc(OC)c(OC)cc3C2c2ccccc2)cc1 (centres undefined),-3,2,0,74*,-6,-12
CCc1cc2c(SCC(=O)NC3CCCC3)ncnc2s1,x,x,x,-4,-4,x
CC(NCc1cc(Br)ccc1OCC(N)=O)C12CC3CC(CC(C3)C1)C2 (centres undefined),6,1,0,59*,-9,-4
COC(=O)C1(Cc2ccc3c(c2)CCC3)Cc2ccc3c(c2C1=O)CCC3 (centres undefined),-4,x,x,-8,0,x
O=C(Nc1ccc(Cl)c(Cl)c1)c1cccc(S(=O)(=O)NCc2cccnc2)c1,-3,6,4,14,3,x
CCCCCCCCn1ccc(=N)cc1,7,-2,0,8,-1,x
COc1ccc2nc(C)cc(N3CCOCC3)c2c1,2,1,1,-2,-3,x
Cc1cc(C)n2nc(C(=O)NNC(=O)c3ccccc3)nc2n1,4,0,4,-8,-2,x
CCC(C(=O)NCCCN(CC)Cc1ccccc1)n1nc(C)c2sc3ccccc3c2c1=O (centres undefined),7,-2,0,58*,-11,-5
CCCn1c(=S)[nH]c2cc(C(=O)N3CCN(c4ccccc4)CC3)ccc2c1=O,x,x,x,-18,3,x
Cc1cccc(NC(=O)CNC(=O)COc2cc(F)ccc2[N+](=O)[O-])c1C,-6,-3,0,0,-2,x
O=C(c1ccc(-c2cccc(Cl)c2)o1)N1CCN(c2ccc([N+](=O)[O-])cc2)CC1,-7,0,4,2,-1,x
Cc1ccc2c3c(cccc13)-c1ccccc1C2=O,15,-3,30,97*,1,77*
O=C(c1ccco1)N1CCC(c2nc(-c3ccccc3Cl)no2)CC1,-11,1,0,100*,-4,-5
Cc1ccc2cccc(NC(=O)c3ccc(Br)o3)c2n1,6,1,2,89*,7,-4
O=C(Cn1c(-c2cscn2)nc2ccccc21)Nc1ccccc1F,-4,-1,0,-1,-2,x
